# Source: PubChem (several laboratories)
# This is a sample that favours compounds with a hit; in the whole collection about 7.2% have one here.
# ALR inh: inhibitors of human ALR sulfhydryl oxidase, primary screen, biochemical, H2O2 detection, HRP-luminol luminescence, single point | AID 485317, 2010 | purified ALR, DTT oxidation | FAD-linked sulfhydryl oxidase ALR (Homo sapiens), P55789 | inhibition, % (no concentration beside the values) | 3.8% of 290,000 active;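 active = mean replicate inhibition above about 79%, with every replicate also reaching it, limit read from the data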
# SUMO Mot1 rescue: yeast Mot1-301 growth rescue at high temperature, primary screen, SUMOylation pathway inhibitor project, S. cerevisiae, ATP luminescence, 38.5C; S. cerevisiae Mot1-301 growth rescue; percent above DMSO median, 100 means doubled; growth rescue, % at 18.8 µM; 1% of 320,000 active; AID 2716, 2010;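 active = every valid replicate shows activation above 250% relative to neutral control wells; inactive = the rest, any valid replicate at or below 250%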;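 note: OY570 slx delta 5 strain wells were the positive control but not used for scaling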
# Efflux pump mplx: inhibitors of Candida efflux pumps in yeast, primary screen, S. cerevisiae, Nile Red, multiplex; 0.44% of 330,000 active; inhibition, % at 10 µM; S. cerevisiae Candida pump triplex; AID 485275, 2010;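 active = plate passing quality check with inhibition over a set limit, or well fluorescence over plate mean plus 4 SD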;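 note: Nile Red retained in pooled yeast measured as flow cytometry median fluorescence; 0% = buffer negative control and 100% = Enniatin B positive control; higher means more Nile Red kept so more efflux inhibition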
# AHR activator: AHR activators, primary screen, cell-based, luminescence, luciferase reporter, human. 2.5% of 320,000 active. activation, % at 5 µM. AHR-responsive luciferase reporter cells; in the data active = activation above about 47%;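 note: 0% = vehicle wells and 100% = reference agonist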
# A1 inh: caspase 3/7 activation in MEF A1-2A-BIM cells, primary screen, A1 inhibitor project, cell-based, luminescence, HTS; Caspase-Glo 3/7 luminescence, 3 h; percent of clofoctol response, vehicle zero; caspase activation, % (test concentration not listed); 0.066% of 330,000 active; AID 2462, 2010;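 active = over half of replicate activation scores above 10%, or exactly half above 10 with the replicate mean above 10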
# VLA-4 inh: inhibition in human VLA-4 binding assay, primary screen, VLA-4 allosteric modulator project, MLPCN library, flow cytometry, VLA-4 expressing cells; Integrin alpha-4 (Homo sapiens), P13612; ligand binding flow cytometry; inhibition, % (about 7 µM as worked out from the volumes in the protocol); 0.2% of 330,000 active; in the data active = inhibition above about 50%
# An asterisk follows results filed as active; ? = inconclusive; . = no result shown.
SMILES,ALR inh,SUMO Mot1 rescue,Efflux pump mplx,AHR activator,A1 inh,VLA-4 inh
N#Cc1c(/N=C/c2ccc(-c3ccc(C(=O)O)c(Cl)c3)o2)sc2c1CCCC2,99*,-12,0,1,-1,-3
Cc1cccc(C(=O)Nc2ccccc2SCC2CSc3nc4ccccc4c(=O)n32)c1 (stereo not given),-8,-8,0,-1,0,9
CCOC(=O)c1c(-c2ccc(C)cc2)csc1NC(=O)CCN1CCOCC1,92*,21,0,2,0,19
Cc1onc(C(=O)Nc2c(C)n(C)n(-c3ccccc3)c2=O)c1[N+](=O)[O-],-10,-3,0,0,?,16
Fc1cccc(Cl)c1CNn1cn[nH]c1=S,82*,459,0,2,0,5
Cn1nc(-c2ccc(Cl)cc2)c2cc(C(=O)NCCCN3CCCC3)sc21,94*,8,0,54*,0,33
COc1ccc(-n2c(O)c(/C=N/NS(=O)(=O)c3ccc(C)c([N+](=O)[O-])c3)c3ccccc3c2=O)cc1OC,97*,-5,0,-4,0,-103
Cc1cccc(NC(=S)N/N=C/c2ccc(Cl)c([N+](=O)[O-])c2)c1,-2,-3,0,18,0,19
CC1CC(C)CN(S(=O)(=O)c2ccc(C(=O)N3CCOCC3)cc2)C1 (stereo not given),-14,-18,0,6,-1,-11
CCOC(=O)c1sc(Nc2ccccc2)nc1C,13,-15,0,21,-1,-10
Cc1nc(NC(=S)NC(=O)c2cccs2)ccc1Br,-7,-3,1,71*,0,40
CCOc1ccc(NC(=O)CN(C)C(=O)CCC2CCCCC2)cc1OCC,-2,20,0,1,-1,-9
O=C(O)Cc1sc(N/N=C\c2ccccc2)nc1-c1ccccc1,18,-16,0,75*,-2,32
O=Cc1nc(-c2ccccc2Cl)n2ccccc12,-11,5,0,-1,1,2
Cc1ccc(NC(=O)COC(=O)CCC(=O)c2cccs2)c(C)c1,-2,8,0,-2,-1,5
O=S1(=O)CCOC[C@H](Cc2ccccc2)N1Cc1ccc(Cl)cc1,-4,49,.,9,-1,.
OCC[C@@H]1C[C@H](O)[C@@H](O)[C@]2(Cc3ccccc3CCO2)O1,0,-7,0,-2,0,-17
Cc1ccc(NS(=O)(=O)c2cccc(C(=O)NNC(=O)c3cccn3C)c2)c(C)c1,1,-7,0,2,-1,6
CC(C)CCN(C(=O)Cc1ccc(Cl)c(Cl)c1)c1c(N)n(Cc2ccccc2)c(=O)[nH]c1=O,-4,125,0,1,12*,-1
O=C(N/N=C\c1ccco1)Nc1cccc(Cl)c1,-1,8,0,52*,0,12
O=C(CNS(=O)(=O)c1ccc(Br)cc1Cl)OCC(=O)N1CCCC1=O,-1,-3,0,1,0,17
COCCCNC(=O)c1c(N)n(-c2ccc3c(c2)OCO3)c2nc3ccccc3nc12,30,28,0,52*,1,-12
COc1ccc(N2CCN(C(=O)COC(=O)COc3cccc(C(F)(F)F)c3)CC2)cc1,59,-9,0,1,-1,0
Cc1c(Cl)ccc(S(=O)(=O)Nc2cccnc2)c1Cl,-2,-3,0,2,0,4
CN1CCSc2ccc(C(=O)Nc3cccc(F)c3)cc21,18,-2,0,126*,-6,-58
